# RORg inh: inhibitors of mouse ROR gamma transcriptional activity | Drosophila S2 Gal4-RORgamma UAS-luciferase reporter, 20 h | Potency, µM (top dose mostly 53.6 µM), most hits filed as inhibitors | 310,000 compounds, 5.4% hits | P51450; further: nearly all actives have a fitted effect of over 60% in size
# Target sequence (P51450 whole entry, looked up, the tested form may be a part): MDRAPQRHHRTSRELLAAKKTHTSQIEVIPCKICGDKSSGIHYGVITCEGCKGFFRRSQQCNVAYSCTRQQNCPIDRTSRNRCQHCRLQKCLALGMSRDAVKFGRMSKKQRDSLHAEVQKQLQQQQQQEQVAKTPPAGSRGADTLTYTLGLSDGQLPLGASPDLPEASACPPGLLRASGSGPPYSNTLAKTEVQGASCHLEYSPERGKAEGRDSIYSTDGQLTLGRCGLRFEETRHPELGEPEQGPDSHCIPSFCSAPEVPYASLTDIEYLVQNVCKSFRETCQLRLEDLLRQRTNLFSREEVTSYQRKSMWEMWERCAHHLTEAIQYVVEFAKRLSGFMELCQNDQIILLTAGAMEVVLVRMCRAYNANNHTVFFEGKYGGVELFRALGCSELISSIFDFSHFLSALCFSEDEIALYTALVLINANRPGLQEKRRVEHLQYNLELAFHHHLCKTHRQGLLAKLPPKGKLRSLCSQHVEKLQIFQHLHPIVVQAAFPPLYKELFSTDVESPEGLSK
#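 Stably transfected Drosophila Schneider cells are the test system, with ROR gamma fused to Gal4 and luciferase under UAS control; luminescence is read after 20 hr of 700 uM copper sulfate induction at ambient temperature.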
# VP16 counter: Gal4-VP16 reporter inhibition counter-screen | Drosophila S2 Gal4-VP16 UAS-luciferase, luminescence, 20 h | Potency, µM (series often up to 53.6 µM), actives largely listed as inhibitors | 310,000 compounds, 3.5% hits | AID 2546;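 further: Gal4-VP16 expression switched on by copper sulfate through the metallothionein promoter; nearly all actives have a fitted effect of over 50% in size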
# TDP1 block: blocks human tyrosyl-DNA phosphodiesterase 1; Potency, µM (titrated, usually from 130 µM), usual class: inhibitors; AID 485290; Q9NUW8; recombinant TDP1, AlphaScreen DNA substrate cleavage; 350,000 compounds, 0.28% hits; further: nearly all actives have a fitted effect of over 40% in size
#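 Tdp1 1 nM final; 15 min RT w/ cpd; substrate 15 nM, 5 min; beads 10 ug/ml, 10 min; AlphaScreen read. Neg ctrl: no enzyme.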
# DT40 TDP1 CPT: growth inhibition of DT40 Tdp1-/-;hTDP1 cells with camptothecin (screen for TDP1 inhibitors); chicken DT40 Tdp1-/-;hTDP1 cells + 20 nM CPT, ATP luminescence, 48 h; Potency, µM (series often up to 46.2 µM), hits mostly inhibitors; 420,000 compounds, 12% hits; further: nearly all actives have a fitted effect of over 55% in size
#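 Cell growth measured by CellTiter-Glo luminescence after a minimum 48 h, 37 C compound exposure with 20 nM CPT in Tdp1-knockout DT40 cells stably expressing hTDP1, seeded 400/well; qHTS titration format.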
# DT40 TDP1 no CPT: qHTS for Inhibitors of human tyrosyl-DNA phosphodiesterase 1 (TDP1): qHTS in cells in absence of CPT | DT40 Tdp1-/- hTDP1 cells, no CPT, ATP luminescence, 48 h | Potency, µM (highest dose often 46.2 µM), most hits filed as inhibitors | 420,000 compounds, 15% hits; further: nearly all actives have a fitted effect of over 55% in size
#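 Seeded 400 DT40-hTDP1 cells/well (vehicle DMSO, no 20 nM CPT); pinned compounds; ≥48 hr at 37 °C; CellTiter-Glo luminescence as viability measure.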
# Numbers stand for hits; . = inactive; ? = inconclusive; / = no result given; [ ] = remark or other dose. Hits are enriched below; roughly 19% of the tested compounds scored in any of these assays. The call rests on the fitted dose curve; in most records, active means well fitted curve in the direction sought with a large enough effect; inconclusive means small, poorly fitted or top-dose-only effect, or another doubt; inactive means no such curve, though single readings can be large; an effect the other way counts as inactive or inconclusive.
SMILES,RORg inh,VP16 counter,TDP1 block,DT40 TDP1 CPT,DT40 TDP1 no CPT
O=C(CCS(=O)(=O)c1ccc(Cl)cc1)N1CCN(c2ccc(F)cc2)CC1,/,/,.,15µM,18µM
O=C(OCc1c(-c2ccccc2)ncc2ccccc12)c1ccco1,/,/,.,?,.
CC1CC(C)CN(S(=O)(=O)c2cc3c4c(c2)C(C)C(=O)N4CCC3)C1 (stereo not given),.,.,.,.,.
COc1ccc(-n2cc(C(=O)c3cc(Cl)ccc3O)cc(C#N)c2=O)cc1,.,.[10 µM],.,.,?
CCc1cc(=O)oc2cc(OCC(=O)NCCN3CCOCC3)c(Cl)cc12,.,.,.,.,.
C[C@H](CO)N1C[C@H](C)[C@H](CN(C)S(=O)(=O)c2ccc(-n3cccn3)cc2)OCc2cnnn2CCCC1=O,/,/,/,.,?
COc1ccccc1N1CCN(C(=O)CSc2ncnc3scc(-c4ccccc4)c23)CC1,.,.,.,?,16.4µM
COc1ccccc1N1CCN(C(=O)c2cccc(N3C(=O)C4C5C=CC(C5)C4C3=O)c2)CC1 (stereo not given),.,.,.,?,?
O=C(Nc1nc2ccc(Cl)cc2s1)C1CC1,/,/,/,.,?
O=CNCc1nc2ccccc2n1CCc1ccccc1,.,.,/,.,.
O=c1c2ccccc2c(-c2ccc(O)cc2)nn1-c1cccc(C(F)(F)F)c1,.,.,.,15µM,15µM
CC(=O)Nc1ccc(N(C(=O)c2ccco2)C(C(=O)NC2CCCC2)c2ccc(N3CCOCC3)cc2)cc1 (stereo not given),.,.,.,.,.
Nc1cccnc1S(=O)(=O)c1ccccc1,.,.,/,.,.
COc1ccc(NS(=O)(=O)c2ccc3c(c2)N(C(C)=O)CCS3)cc1,.,.,.,?,?
COc1ccccc1-c1nnc(NC(=O)c2ccccc2F)o1,2µM,2.8µM,.,?,?
O=C(CN1CCN(S(=O)(=O)c2ccc(Cl)cc2)CC1)c1ccc(O)c(O)c1,.,.,.,12µM,8.2µM
O=C(CCCn1c(=S)[nH]c2cc3c(cc2c1=O)OCO3)N1CCN(c2ccccc2)CC1,.,.,.,?,?
CC(C)c1cccc(-c2ccc3c(c2)S(=O)(=O)c2cccc(C(=O)NCc4ccccc4)c2C3=O)c1,/,/,.,?,23µM
CCc1nnc2n1N(C(C)=O)C(c1ccc(C(C)(C)C)cc1)=C(C(C)=O)S2,/,/,.,8.2µM,12µM
Cc1ccc(CN2CCC(CNC(=O)Nc3cccc(Cl)c3C)C2)cc1 (stereo not given),/,/,.,?,?
COc1ccc(-c2noc(CNC(=O)c3cc(OC)c(OC)c(OC)c3)n2)cc1,/,/,.,.,.
Cc1ccccc1C(=O)N(Cc1nc(-c2ccc(Cl)cc2)no1)C(C)C,/,/,.,15µM,21µM
C=COCCCNc1ncnc2sc(-c3ccccc3)cc12,.,?,/,16.4µM,14.6µM
CCOC(=O)c1cnc(SC)nc1N,.,.,.,.,.
CC1CN(c2oc(-c3cccs3)nc2C#N)CC(C)O1 (stereo not given),.,.,.,.,.
SMILES,RORg inh,VP16 counter,TDP1 block,DT40 TDP1 CPT,DT40 TDP1 no CPT
COC(=O)CNC(=O)C12CC3CC(C1)CC(c1ccc(C)cc1)(C3)C2,.,.,.,.,.
Cc1cc(C)n(-c2nc(SCC(=O)O)c3c4c(sc3n2)CCCC4)n1,?,.,.,/,/
O=C(CN1C(=O)C2(SCC(=O)N2c2ccc(Cl)cc2)c2ccccc21)NCCc1ccccc1 (stereo not given),/,/,.,?,18µM
COc1ccccc1-c1ccc2ncnc(NCc3cccnc3)c2c1,?,?,.,8.2µM,6.5µM
CC(C)CC(=O)/C=C/n1c(=S)oc2ccccc21,.,11µM,.,3.3µM,2.3µM
O=C1c2cccc3c([N+](=O)[O-])ccc(c23)C(=O)N1O,?,13µM,/,2.1µM,2.3µM
O=C(CC1S/C(=N/N=C/c2cccs2)NC1=O)Nc1ccc(Cl)cc1 (stereo not given),?,?,.,.,.
CSc1ccc2nnc(-c3ccc(C)cc3)n2n1,/,/,.,?,11µM
Nn1c(SCc2cccc(Cl)c2)nnc1-c1ccncc1,.,.,.,.,.
COc1ccc(CN2C(=O)N(c3ccccc3)C(=O)C2c2ccccc2)cc1COc1ccc(NC(C)=O)cc1 (stereo not given),/,/,.,10µM,8.9µM
COC(=O)N1c2ccccc2CCc2ccccc21,.,.,/,21µM,16µM
COc1ccc(-c2nc(-c3ccccc3)c(-c3ccc(O)cc3)[nH]2)cc1,/,/,.,13µM,8.2µM
NC(CCc1ccccc1)c1csc(Nc2ccc(C(=O)c3ccccc3)cc2)n1 (stereo not given),/,/,/,16µM,18µM
COc1cccc(NC(=S)NC(C)c2ccc(OC)c(OC)c2)c1 (stereo not given),7.9µM,?,.,.,.
COc1ccc(/C=C/C(=O)c2ccc[nH]2)cc1OC,.,.,.,.,?
Cc1cc(C)n(-c2nc(NCCO)c3c4c(sc3n2)CCCC4)n1,3.2µM,4.5µM,.,?,?
Cc1ccc(NC(=O)c2c3c(nc4ccccc24)CCC3)cc1,.,.,.,.,.
CCN(CC)CCCCN1c2ccccc2Sc2ccccc21,.,.,/,21µM,21µM
Cc1ccc(S(=O)(=O)/N=C2/C=C(Sc3ncn[nH]3)C(=O)c3ccccc32)cc1,3.5µM,3.5µM,.,0.33µM,0.37µM
CCCCN(CC)C(=O)CCn1c(=O)c2cccn2c2cccnc21,/,/,.,?,18µM
O=C(O)CN1CCN(c2ncc(C(F)(F)F)cc2Cl)CC1,.,.,.,.,.
CC(C)(C)c1cc(C(=O)Nc2ccc(F)cc2)n(Cc2ccc(F)cc2)n1,11µM,?,.,?,21µM
Cc1ccc(C(=O)/C=C/c2ccc3ncccc3c2)cc1,?,?,.,18µM,29µM
N=c1c(S(=O)(=O)c2ccccc2)cc2c(=O)n3ccccc3nc2n1Cc1ccco1,?,?,.,?,21µM
Cc1ccc(N2CCN(S(=O)(=O)N3CCCCC3)CC2)cc1Cl,?,.,.,?,?
O=C(Nc1ccccc1N1CCCC1)c1ccccc1Cl,/,/,.,.,?
